The campaign covered roughly 310,000 compounds. About 14,000 (4.5%) showed an effect of 50% or more. Effects have a minus sign here. The sample holds strong results, similar compounds and a random draw of the others, so the mix is not that of the screen.
The molecules below were run against human ether-à-go-go-related gene (hERG) potassium channel (human, UniProt Q12809) (assay: primary screen, population patch clamp on CHO cells stably expressing hERG; higher = less effect of the substance).
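Further: peak tail current of the secondary pulse compared with the same well before compound.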

Chain of human ether-à-go-go-related gene (hERG) potassium channel (Q12809 whole entry, looked up): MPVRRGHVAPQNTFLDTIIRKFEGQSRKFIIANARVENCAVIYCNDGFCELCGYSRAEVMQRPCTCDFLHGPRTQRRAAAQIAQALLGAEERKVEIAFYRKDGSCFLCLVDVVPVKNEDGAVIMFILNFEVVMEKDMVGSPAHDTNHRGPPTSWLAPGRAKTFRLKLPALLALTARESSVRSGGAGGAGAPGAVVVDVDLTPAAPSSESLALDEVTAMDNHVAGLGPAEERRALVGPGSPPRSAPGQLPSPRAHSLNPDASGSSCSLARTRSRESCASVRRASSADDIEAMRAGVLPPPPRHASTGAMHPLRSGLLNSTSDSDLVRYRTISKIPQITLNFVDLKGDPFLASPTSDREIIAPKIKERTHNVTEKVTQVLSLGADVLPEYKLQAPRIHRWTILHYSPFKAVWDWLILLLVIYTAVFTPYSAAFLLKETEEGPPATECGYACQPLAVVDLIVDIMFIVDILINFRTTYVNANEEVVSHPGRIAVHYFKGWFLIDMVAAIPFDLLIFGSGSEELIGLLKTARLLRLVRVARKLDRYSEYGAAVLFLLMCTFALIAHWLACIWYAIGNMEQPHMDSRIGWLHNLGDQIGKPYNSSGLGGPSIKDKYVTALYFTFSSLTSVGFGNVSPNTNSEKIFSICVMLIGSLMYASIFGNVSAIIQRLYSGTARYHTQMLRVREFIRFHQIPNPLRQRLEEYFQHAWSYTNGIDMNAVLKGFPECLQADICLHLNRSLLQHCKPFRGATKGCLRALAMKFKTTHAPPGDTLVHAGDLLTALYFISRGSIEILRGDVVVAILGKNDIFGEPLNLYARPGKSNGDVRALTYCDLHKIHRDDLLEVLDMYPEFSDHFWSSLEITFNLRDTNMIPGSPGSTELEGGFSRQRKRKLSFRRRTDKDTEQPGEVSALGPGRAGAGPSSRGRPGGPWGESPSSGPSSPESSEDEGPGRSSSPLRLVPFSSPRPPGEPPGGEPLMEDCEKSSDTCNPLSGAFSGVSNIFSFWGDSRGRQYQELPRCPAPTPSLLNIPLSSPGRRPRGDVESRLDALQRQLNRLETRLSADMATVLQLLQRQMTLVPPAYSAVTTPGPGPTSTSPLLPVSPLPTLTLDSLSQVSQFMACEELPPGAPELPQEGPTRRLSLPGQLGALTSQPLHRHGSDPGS

SMILES | hERG current change (%, negative = inhibition) at 10uM
COc1ccc(CNC(=O)c2cnc3cc(C)ccn3c2=O)cc1 | -8.79%
Cc1nn(Cc2c(Cl)cccc2Cl)c(C)c1N | 9.12%
CCOc1ccccc1CN(CCc1ccc2c(c1)OCO2)Cc1ccccn1 | -64.4%
CN(Cc1cnn(C)c1)C(=O)c1ccc(OC2CCN(CCc3ccccc3)CC2)cc1 | -42.9%
COCc1ccc([C@@H]2C[C@H]3CN(Cc4cccc(Cl)c4)C(=O)[C@]34CCCN24)o1 | -31%
CN1CCC(N(C)C(=S)Nc2ccc(SC(F)F)cc2)CC1 | -56.6%
CCCCN1C[C@H](Cc2ccccc2)[C@@H](CC(=O)Nc2ccccc2)C1=O | -25.4%
Cc1nn2c(NCCOCCO)c3c(nc2c1-c1ccccc1)CCC3 | -50.2%
Cc1c(OCC(=O)NCCCn2ccnc2)ccc2c3c(c(=O)oc12)CCCC3 | -48.2%
C=CCN(CC=C)CC(O)CN(c1cc([N+](=O)[O-])ccc1OC)S(=O)(=O)c1ccccc1 (stereo not shown) | -10.7%
CCCC(=O)Nc1cc(C(=O)O)ccc1S(=O)(=O)c1ccc(C)cc1 | 11.6%
O=C(CN1CCC(c2nc3ccccc3s2)CC1)NCc1cccs1 | -37.2%
COCCNc1c2c(nc3c(-c4ccccc4)c(C)nn13)CCC2 | 2.2%
COc1nnc(-c2ccc(C)cc2)c2ccccc12 | 5.93%
CC(C)(C)n1nnnc1C(c1cccnc1)N1CCN(C2CCCCC2)CC1 (stereo not shown) | -2.19%
COc1cc2c(cc1NC(=O)C(C)OC(=O)c1ccc(S(=O)(=O)Nc3ccccc3Cl)cc1)oc1ccccc12 (stereo not shown) | 21.8%
O=C(c1c(F)cccc1F)N1CCC(n2nnc3cc(C(F)(F)F)ccc32)CC1 | -21.4%
COc1ccc(CCNC(=O)C2CCCN2C(=O)Nc2cccc(C(C)=O)c2)cc1OC (stereo not shown) | -3.26%
O=C(NC1CS(=O)(=O)CC1NCc1ccco1)c1ccccc1 (stereo not shown) | 2.09%
O=C1c2cccc3cccc(c23)C(=O)N1CC1CCN(S(=O)(=O)c2ccc(F)cc2)CC1 | 2.54%
CC1(C)CNc2cc([N+](=O)[O-])ccc2S1 | 6.88%
COC(=O)c1[nH]c2cc(OC)ccc2c1NC(=O)CCN1CCN(c2ccccc2)CC1 | -67%
COc1cc(CNCCc2ccccc2)ccc1OCC(N)=O.Cl | -17.4%

SMILES | hERG current change (%, negative = inhibition) at 10uM
CCN(CC)CCN1C(=O)c2ccccc2NC1c1ccc(Br)cc1 (stereo not shown) | -85.7%
CCOC(=O)c1c(C)[nH]c(C)c1C(=O)COC(=O)/C=C/c1cccc(C(F)(F)F)c1 | 1.35%
O=C1NC(=O)C2(Cc3cc([N+](=O)[O-])ccc3N3CCN(C(=O)c4ccccc4)CC32)C(=O)N1 (stereo not shown) | 23%
COc1ccc(NC2=C(NC(C)=O)C(=O)c3ccccc3C2=O)cc1 | 13.5%
COCCn1c(C)cc2c(c1=O)C(c1ccco1)C(C#N)=C(N)O2 (stereo not shown) | 12.7%
CCc1noc(C)c1C(=O)OCC(=O)NC(=O)c1ccccc1OC | 12.5%
Cn1nc(C(=O)Nc2cccc(S(=O)(=O)N3CCCC3)c2)c2ccccc2c1=O | -4.87%
CCC(CNc1cc(OC)cc2cccnc12)NC1CCCCC1 (stereo not shown) | -26.2%
CCc1nnc(SCC(=O)Nc2nccs2)n1CC | 18%
O=C(Cn1cc([N+](=O)[O-])cn1)NCc1ccccc1 | 20.9%
Cc1ccc(N2CC(C(=O)N3CCC(C(=O)NC(C)(C)C)CC3)CC2=O)cc1 (stereo not shown) | 20.2%
CCOC(=O)N1CCN(S(=O)(=O)c2c(C)cc(C)cc2C)CC1 | -5.61%
Cn1c(SCC(=O)NC(=O)c2cccc([N+](=O)[O-])c2)nnc1-c1ccc(F)cc1 | -23.3%
COC(=O)c1cc2sccc2n1CC(=O)Nc1ccc(OC)c(OC)c1OC | -1.08%
COc1ccccc1Nc1nc(N)nc(CCl)n1 | 3.4%
N=C1SCC(=O)N1c1ccc(Cl)cc1 | 8.91%
COc1ccc(NC(=O)C2CCCN(c3cc(C)nc4ncnn34)C2)cc1 (stereo not shown) | -12.5%
CCOC(=O)c1[nH]c(Cc2[nH]c(C(=O)OCC)c(C)c2CCC(=O)OC)c(CCC(=O)OC)c1C | 3.71%
O=C(CN1CCN(C(=O)c2ccc(-c3nc4ccccc4s3)o2)CC1)Nc1ccc(F)cc1 | -72.3%
O=C(c1ccco1)N1CCN(C(=O)c2ccc(-c3ccc(Cl)cc3)o2)CC1 | -78.8%
Cc1ccc(C)c(C(=O)C(C)OC(=O)CN2C(=O)NC3(CC(C)CC(C)(C)C3)C2=O)c1 (stereo not shown) | 23.2%
[O-]/[N+](=C\c1ccccc1)c1ccc(Br)cc1 | -0.595%
CCCN1C(=O)c2ccccc2NC1c1ccc(Cl)c(Cl)c1 (stereo not shown) | 6.85%

SMILES | hERG current change (%, negative = inhibition) at 10uM
Cc1ccccc1-c1nnn(Cc2ccc(F)cc2Cl)n1 | 10.6%
CN(CCc1ccccn1)C(=S)NC(=O)c1ccco1 | 17.1%
CC1CCCN(C(=O)C2CCN(Cc3ccc4c(c3)OCO4)CC2)C1.O=C(O)C(=O)O (stereo not shown) | -0.604%
COc1ccc2c(C)cc(N3CCN(c4ccc(F)cc4)CC3)nc2c1 | -25.7%
Cl.OC(CN1C2=NCCN2c2ccccc21)c1ccccc1 (stereo not shown) | -42.7%
O=C(N/N=C/c1ccccn1)C1CC1 | -69.4%
CCS(=O)(=O)N1Cc2ccccc2CC1C(=O)Nc1cccc(C)c1 (stereo not shown) | -4.95%
C/C(=N\Nc1ccc(S(N)(=O)=O)cc1[N+](=O)[O-])c1cccs1 | 25.7%
Cc1cc(Cl)ccc1OCCCC(=O)N1CCCCC1 | -14.2%
CC(C)CCNC(=O)CN(Cc1ccccc1)C(=O)CCC(=O)Nc1ccccn1 | -19.7%
O=C(Nc1ccc2c(c1)CCC2)C1CCN(c2c3c(nc4ncnn24)CCC3)CC1 | -73.1%
CCc1cc(C(=O)OC)c(NC(=O)C2CC(=O)NN2Cc2ccccc2)s1 (stereo not shown) | -29.7%
Cc1noc(C)c1C(=O)NCCc1ccccc1 | 0.324%
COc1cc(S(=O)(=O)N(Cc2ccc(C)cc2)Cc2ccco2)ccc1-n1cnnn1 | 2.53%
Cc1ccccc1C(=O)Nc1ccnn1C1CCN(Cc2cnn(C(C)C)c2)CC1 | -72.3%
O=c1c2ccccc2[nH]c(=S)n1CCCN1CCN(c2ccccc2F)CC1 | -2.57%
C=CCn1c(SCC(=O)Nc2cccnc2Cl)nnc1-c1ccc(Cl)cc1 | -45.4%
CC[n+]1c(/C=C/N(C)c2ccccc2)sc2ccc(Cl)cc21.[O-][Cl+3]([O-])([O-])[O-] | -62.6%
O=C(c1ccc([N+](=O)[O-])cc1)N1CCC(n2nnc3cc(F)ccc32)CC1 | -71.9%
CC(C)NC(=NCc1ccc(Cl)cc1Cl)Nc1ccccc1 | -53%
CCOC(=O)N1CCC(NC(=O)c2cc3cc4cc(OC)ccc4nc3o2)CC1 | -16.2%
